Experiments:
Experiment in all cases: DAPPL (digital affinity profiling via proximity ligation, sequencing); 10 mM Tris-HCl pH 7.5, 50 mM NaCl, 1 mM DTT, 4% glycerol, room temperature, 30 min; GST-TFs on glutathione beads, 16-mer random dsDNA library, 0.1% formaldehyde crosslink after washing; high values mean tight binding
Settings in all cases: protein: recombinant; tags: N-terminal GST; dsDNA, one strand shown
FLI1 = biological target: T1, FLI1 (Homo sapiens, UniProt Q01543 1-452)
T1 sequence: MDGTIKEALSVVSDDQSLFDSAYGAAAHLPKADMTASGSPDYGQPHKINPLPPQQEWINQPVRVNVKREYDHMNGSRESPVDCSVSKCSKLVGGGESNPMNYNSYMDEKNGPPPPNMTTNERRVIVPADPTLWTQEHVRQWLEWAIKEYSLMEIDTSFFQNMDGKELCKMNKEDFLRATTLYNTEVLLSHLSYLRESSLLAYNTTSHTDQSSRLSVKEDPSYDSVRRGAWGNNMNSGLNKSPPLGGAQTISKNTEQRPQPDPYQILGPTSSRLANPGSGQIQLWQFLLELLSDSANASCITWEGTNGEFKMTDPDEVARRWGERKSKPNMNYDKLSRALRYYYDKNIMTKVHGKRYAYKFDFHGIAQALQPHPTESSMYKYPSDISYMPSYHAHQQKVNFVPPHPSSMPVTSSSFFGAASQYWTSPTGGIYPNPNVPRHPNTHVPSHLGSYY
Method in brief: (§1)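 Human transcription factors carrying a GST fusion were produced in yeast, bound to glutathione beads, tagged with DNA barcodes and pooled together with a tag-only sample. Each pool was held with 200 nmole of a random double-stranded 16-mer DNA library in Tris/NaCl/DTT/glycerol buffer for 30 min at room temperature, then washed, crosslinked in 0.1% formaldehyde, proximity-ligated with BsaI/T4 ligase (1 h, 37 °C), PCR-amplified and sequenced on an Illumina NextSeq500. Binding signal is the read frequency of each hexamer for a given factor divided by its frequency in the tag-only sample.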

ELK1 = biological target: T2, ELK1 (Homo sapiens, UniProt P19419 1-428)
T2 sequence: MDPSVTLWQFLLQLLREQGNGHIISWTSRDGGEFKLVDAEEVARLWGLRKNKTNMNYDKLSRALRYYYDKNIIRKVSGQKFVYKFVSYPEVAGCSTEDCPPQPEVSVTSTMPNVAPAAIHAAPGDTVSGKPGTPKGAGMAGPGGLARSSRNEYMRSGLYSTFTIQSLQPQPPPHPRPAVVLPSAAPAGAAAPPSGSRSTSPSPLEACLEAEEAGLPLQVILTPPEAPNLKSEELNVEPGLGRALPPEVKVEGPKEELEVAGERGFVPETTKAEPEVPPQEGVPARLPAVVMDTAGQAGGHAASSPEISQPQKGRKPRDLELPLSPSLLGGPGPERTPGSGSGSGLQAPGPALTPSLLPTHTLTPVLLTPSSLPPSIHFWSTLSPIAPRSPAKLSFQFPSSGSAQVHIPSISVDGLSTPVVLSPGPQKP
Method in brief: as §1

GABPA = biological target: T3, GABPA (Homo sapiens, UniProt Q06546 1-454)
T3 sequence: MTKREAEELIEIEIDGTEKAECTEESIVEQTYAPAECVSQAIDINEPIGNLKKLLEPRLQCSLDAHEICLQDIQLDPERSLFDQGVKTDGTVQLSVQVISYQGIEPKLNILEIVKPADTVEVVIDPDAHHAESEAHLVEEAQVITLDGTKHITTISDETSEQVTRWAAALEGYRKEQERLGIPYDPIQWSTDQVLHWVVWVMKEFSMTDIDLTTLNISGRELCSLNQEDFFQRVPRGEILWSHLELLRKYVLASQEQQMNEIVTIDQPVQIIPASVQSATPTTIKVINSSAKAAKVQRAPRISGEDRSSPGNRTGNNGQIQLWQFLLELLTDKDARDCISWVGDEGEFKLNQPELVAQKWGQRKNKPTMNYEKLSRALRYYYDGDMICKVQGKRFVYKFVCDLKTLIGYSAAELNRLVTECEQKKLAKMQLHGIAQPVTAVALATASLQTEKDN
Method in brief: as §1

ERG = biological target: T4, ERG (Homo sapiens, UniProt P11308 1-479)
T4 sequence: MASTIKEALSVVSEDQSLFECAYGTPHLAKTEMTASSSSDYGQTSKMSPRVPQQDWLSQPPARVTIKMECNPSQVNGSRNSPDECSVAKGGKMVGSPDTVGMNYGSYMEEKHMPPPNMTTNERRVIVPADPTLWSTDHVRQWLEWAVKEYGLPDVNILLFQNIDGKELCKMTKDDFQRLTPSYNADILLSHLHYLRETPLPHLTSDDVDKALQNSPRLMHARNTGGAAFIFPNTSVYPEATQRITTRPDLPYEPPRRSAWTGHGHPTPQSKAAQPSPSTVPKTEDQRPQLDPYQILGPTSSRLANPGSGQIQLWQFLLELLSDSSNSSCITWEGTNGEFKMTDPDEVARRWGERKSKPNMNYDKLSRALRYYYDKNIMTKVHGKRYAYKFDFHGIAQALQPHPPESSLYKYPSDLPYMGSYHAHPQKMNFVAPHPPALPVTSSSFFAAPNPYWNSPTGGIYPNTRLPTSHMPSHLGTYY
Method in brief: as §1

ELF1 = ELF1 (Homo sapiens, UniProt P32519 1-619)
Method in brief: as §1

EHF = biological target: T5, EHF (Homo sapiens, UniProt Q9NZC4 1-300)
T5 sequence: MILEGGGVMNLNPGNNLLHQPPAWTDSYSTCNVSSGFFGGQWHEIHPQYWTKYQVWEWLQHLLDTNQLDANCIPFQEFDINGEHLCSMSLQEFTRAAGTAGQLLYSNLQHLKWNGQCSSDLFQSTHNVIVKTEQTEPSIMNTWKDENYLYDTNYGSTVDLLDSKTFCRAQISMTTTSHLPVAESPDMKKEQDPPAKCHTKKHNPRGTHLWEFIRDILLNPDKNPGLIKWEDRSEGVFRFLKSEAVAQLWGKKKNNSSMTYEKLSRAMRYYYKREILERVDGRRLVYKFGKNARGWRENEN
Method in brief: as §1

SPI1 = SPI1 (Homo sapiens, UniProt P17947 1-270)
Method in brief: as §1

SPIB = SPIB (Homo sapiens, UniProt Q01892 1-262)
Method in brief: as §1

ELK3 = biological target: T6, ELK3 (Homo sapiens, UniProt P41970 1-407)
T6 sequence: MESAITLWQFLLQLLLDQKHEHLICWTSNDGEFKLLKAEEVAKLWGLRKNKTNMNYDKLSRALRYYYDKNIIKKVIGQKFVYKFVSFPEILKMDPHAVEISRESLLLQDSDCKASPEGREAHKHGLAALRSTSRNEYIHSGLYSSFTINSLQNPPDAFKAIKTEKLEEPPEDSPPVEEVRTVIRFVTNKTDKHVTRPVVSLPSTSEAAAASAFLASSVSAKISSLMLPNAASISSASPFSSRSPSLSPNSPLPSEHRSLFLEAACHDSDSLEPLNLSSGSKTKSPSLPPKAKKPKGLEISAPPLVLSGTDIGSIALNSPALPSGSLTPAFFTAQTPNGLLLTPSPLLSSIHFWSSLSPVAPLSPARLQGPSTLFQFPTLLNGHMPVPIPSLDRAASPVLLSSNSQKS
Method in brief: as §1

FEV = biological target: T7, FEV (Homo sapiens, UniProt Q99581 1-238)
T7 sequence: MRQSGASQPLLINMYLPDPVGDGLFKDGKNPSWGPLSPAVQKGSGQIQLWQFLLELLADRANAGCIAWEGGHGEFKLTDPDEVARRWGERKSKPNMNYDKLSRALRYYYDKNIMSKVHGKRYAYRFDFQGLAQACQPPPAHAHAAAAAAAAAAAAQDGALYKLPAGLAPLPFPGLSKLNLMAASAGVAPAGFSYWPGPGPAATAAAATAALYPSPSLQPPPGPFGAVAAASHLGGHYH
Method in brief: as §1

ETV5 = ETV5 (Homo sapiens, UniProt P41161 1-510)
Method in brief: as §1

SPIC = biological target: T8, SPIC (Homo sapiens, UniProt Q8N5J4 1-248)
T8 sequence: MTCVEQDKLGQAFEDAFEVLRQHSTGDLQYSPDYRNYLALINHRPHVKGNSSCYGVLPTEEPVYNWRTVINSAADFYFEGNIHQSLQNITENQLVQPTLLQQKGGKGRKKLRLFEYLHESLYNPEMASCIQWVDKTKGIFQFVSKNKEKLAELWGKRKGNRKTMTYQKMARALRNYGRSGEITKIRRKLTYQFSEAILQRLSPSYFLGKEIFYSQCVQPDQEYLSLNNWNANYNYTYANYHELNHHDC
Method in brief: as §1

ELF4 = ELF4 (Homo sapiens, UniProt Q99607 1-663)
Method in brief: as §1

ELK4 = biological target: T9, ELK4 (Homo sapiens, UniProt P28324-2 1-405)
T9 sequence: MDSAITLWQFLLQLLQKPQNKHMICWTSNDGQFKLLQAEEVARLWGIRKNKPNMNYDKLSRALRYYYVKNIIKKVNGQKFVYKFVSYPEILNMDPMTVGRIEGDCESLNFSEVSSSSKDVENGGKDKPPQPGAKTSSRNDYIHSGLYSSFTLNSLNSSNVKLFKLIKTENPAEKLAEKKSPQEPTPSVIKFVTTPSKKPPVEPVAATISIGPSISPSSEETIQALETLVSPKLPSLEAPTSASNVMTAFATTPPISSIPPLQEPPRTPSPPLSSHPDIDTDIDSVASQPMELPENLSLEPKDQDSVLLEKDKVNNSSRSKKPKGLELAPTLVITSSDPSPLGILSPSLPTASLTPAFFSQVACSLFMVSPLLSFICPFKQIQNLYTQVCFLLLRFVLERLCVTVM
Method in brief: as §1

ELF3 = biological target: T10, ELF3 (Homo sapiens, UniProt P78545 1-371)
T10 sequence: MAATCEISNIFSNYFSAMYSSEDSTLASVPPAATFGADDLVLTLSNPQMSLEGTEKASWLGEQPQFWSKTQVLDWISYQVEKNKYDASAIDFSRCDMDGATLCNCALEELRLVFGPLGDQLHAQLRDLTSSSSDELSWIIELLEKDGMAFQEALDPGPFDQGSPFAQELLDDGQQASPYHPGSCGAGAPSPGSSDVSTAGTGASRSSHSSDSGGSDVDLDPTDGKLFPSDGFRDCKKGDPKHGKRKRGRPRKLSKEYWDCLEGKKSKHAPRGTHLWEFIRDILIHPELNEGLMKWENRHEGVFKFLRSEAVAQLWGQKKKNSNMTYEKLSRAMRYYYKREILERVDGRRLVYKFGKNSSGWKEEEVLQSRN
Method in brief: as §1

CRX = CRX (Homo sapiens, UniProt O43186 1-299)
Method in brief: as §1

ETV1 = ETV1 (Homo sapiens, UniProt P50549 1-477)
Method in brief: as §1

ETV5, sequence (P41161 whole entry): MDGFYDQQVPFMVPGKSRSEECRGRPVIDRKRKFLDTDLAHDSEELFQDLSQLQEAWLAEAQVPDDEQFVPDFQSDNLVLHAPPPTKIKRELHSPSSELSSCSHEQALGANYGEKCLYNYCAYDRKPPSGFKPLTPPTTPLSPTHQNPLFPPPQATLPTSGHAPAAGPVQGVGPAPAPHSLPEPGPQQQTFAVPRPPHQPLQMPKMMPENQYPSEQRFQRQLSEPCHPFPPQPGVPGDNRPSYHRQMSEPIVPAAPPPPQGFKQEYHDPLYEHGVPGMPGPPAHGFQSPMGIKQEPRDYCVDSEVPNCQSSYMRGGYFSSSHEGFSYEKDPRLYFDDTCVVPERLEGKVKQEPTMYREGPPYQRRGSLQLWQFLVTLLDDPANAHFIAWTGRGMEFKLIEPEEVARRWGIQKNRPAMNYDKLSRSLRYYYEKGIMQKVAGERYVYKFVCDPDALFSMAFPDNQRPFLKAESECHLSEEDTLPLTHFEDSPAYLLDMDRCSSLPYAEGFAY
ELF4, sequence (Q99607 whole entry): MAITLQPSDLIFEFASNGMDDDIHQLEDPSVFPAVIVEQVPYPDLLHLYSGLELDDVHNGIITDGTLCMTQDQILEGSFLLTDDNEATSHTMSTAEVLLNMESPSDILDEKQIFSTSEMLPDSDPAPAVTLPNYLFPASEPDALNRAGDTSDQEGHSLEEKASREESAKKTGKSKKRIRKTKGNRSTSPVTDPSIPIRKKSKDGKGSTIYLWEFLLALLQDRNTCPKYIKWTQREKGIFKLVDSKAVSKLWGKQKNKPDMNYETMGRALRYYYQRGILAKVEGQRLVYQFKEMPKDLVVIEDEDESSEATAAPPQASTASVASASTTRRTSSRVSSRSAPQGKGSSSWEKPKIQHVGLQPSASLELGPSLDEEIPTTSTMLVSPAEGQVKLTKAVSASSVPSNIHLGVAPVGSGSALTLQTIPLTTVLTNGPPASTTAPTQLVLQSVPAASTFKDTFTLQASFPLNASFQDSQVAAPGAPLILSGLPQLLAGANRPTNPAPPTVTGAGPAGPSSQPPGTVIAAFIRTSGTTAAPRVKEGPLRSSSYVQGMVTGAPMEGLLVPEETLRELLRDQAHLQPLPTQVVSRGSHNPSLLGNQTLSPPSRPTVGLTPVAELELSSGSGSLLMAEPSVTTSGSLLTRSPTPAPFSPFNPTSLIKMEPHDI
SPIB, sequence (Q01892 whole entry): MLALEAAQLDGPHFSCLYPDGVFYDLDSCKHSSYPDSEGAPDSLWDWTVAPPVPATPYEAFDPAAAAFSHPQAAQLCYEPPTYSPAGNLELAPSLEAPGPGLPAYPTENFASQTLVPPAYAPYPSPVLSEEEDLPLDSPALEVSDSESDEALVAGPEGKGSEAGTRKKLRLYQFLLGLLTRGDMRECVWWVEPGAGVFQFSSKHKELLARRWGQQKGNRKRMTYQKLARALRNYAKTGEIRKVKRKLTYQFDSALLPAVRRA
ELF1, sequence (P32519 whole entry): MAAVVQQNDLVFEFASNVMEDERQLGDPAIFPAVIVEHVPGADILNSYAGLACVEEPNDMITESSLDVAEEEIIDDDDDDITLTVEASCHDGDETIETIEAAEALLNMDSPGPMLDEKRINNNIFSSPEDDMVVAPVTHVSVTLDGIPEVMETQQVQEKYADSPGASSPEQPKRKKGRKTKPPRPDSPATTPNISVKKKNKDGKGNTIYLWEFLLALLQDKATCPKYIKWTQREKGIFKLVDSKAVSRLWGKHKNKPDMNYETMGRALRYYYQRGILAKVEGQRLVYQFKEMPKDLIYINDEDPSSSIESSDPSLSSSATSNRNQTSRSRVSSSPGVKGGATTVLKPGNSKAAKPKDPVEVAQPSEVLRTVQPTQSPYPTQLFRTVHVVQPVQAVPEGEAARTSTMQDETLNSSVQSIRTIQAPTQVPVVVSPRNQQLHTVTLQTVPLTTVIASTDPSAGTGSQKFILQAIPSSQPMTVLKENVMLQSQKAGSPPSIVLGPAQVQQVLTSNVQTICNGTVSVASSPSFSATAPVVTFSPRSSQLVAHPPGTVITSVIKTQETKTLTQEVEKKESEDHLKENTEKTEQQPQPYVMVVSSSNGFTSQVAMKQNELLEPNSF
ETV1, sequence (P50549 whole entry): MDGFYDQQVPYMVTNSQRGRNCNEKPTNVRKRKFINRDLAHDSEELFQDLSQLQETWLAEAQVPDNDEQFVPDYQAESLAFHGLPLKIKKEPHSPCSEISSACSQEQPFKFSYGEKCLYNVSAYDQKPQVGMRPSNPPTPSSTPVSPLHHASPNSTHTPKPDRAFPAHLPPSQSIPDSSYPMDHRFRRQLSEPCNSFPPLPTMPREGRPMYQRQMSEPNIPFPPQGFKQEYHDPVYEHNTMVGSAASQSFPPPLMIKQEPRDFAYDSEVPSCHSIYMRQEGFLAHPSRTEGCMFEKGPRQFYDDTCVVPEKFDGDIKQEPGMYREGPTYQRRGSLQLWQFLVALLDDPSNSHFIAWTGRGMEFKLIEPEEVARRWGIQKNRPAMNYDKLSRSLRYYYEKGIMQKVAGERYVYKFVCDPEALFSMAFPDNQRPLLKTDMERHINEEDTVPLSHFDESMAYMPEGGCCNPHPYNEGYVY
CRX, sequence (O43186 whole entry): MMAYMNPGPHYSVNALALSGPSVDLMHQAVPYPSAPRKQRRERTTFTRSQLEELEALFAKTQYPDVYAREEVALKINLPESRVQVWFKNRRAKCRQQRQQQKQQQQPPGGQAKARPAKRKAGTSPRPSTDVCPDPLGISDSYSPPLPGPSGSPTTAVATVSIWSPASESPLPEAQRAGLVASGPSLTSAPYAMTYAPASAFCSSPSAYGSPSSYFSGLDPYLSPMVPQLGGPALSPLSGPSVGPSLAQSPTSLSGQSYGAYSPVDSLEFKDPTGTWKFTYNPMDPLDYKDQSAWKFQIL

Row | Sequence | binding signal (FLI1) | binding signal (ELK1) | binding signal (GABPA) | binding signal (ERG) | binding signal (ELF1) | binding signal (EHF) | binding signal (SPI1) | binding signal (SPIB) | binding signal (ELK3) | binding signal (FEV) | binding signal (ETV5) | binding signal (SPIC) | binding signal (ELF4) | binding signal (ELK4) | binding signal (ELF3) | binding signal (CRX) | binding signal (ETV1)
1 | ATATGA | 1.11 fold enrichment (6-mer frequency, TF over GST control) | 1.07 fold enrichment (6-mer frequency, TF over GST control) | 1.1 fold enrichment (6-mer frequency, TF over GST control) | 1.14 fold enrichment (6-mer frequency, TF over GST control) | 1.06 fold enrichment (6-mer frequency, TF over GST control) | 1.07 fold enrichment (6-mer frequency, TF over GST control) | 1.1 fold enrichment (6-mer frequency, TF over GST control) | 1.1 fold enrichment (6-mer frequency, TF over GST control) | 1.18 fold enrichment (6-mer frequency, TF over GST control) | 1.03 fold enrichment (6-mer frequency, TF over GST control) | 1.11 fold enrichment (6-mer frequency, TF over GST control) | 1.16 fold enrichment (6-mer frequency, TF over GST control) | 1.1 fold enrichment (6-mer frequency, TF over GST control) | 1.19 fold enrichment (6-mer frequency, TF over GST control) | 1.1 fold enrichment (6-mer frequency, TF over GST control) | 1.02 fold enrichment (6-mer frequency, TF over GST control) | 1.05 fold enrichment (6-mer frequency, TF over GST control)
2 | GTTACA | 1.15 fold enrichment (6-mer frequency, TF over GST control) | 1.1 fold enrichment (6-mer frequency, TF over GST control) | 1.09 fold enrichment (6-mer frequency, TF over GST control) | 1.13 fold enrichment (6-mer frequency, TF over GST control) | 1.14 fold enrichment (6-mer frequency, TF over GST control) | 1.2 fold enrichment (6-mer frequency, TF over GST control) | 1.11 fold enrichment (6-mer frequency, TF over GST control) | 1.09 fold enrichment (6-mer frequency, TF over GST control) | 1.24 fold enrichment (6-mer frequency, TF over GST control) | 1.18 fold enrichment (6-mer frequency, TF over GST control) | 1.16 fold enrichment (6-mer frequency, TF over GST control) | 1.14 fold enrichment (6-mer frequency, TF over GST control) | 1.11 fold enrichment (6-mer frequency, TF over GST control) | 1.26 fold enrichment (6-mer frequency, TF over GST control) | 1.15 fold enrichment (6-mer frequency, TF over GST control) | – | 1.11 fold enrichment (6-mer frequency, TF over GST control)

Source: article PMC7862700, “An all-to-all approach to the identification of sequence-specific readers for epigenetic DNA modifications on cytosine”
